# According to the supplement of paper PMC8728848:
# This excerpt belongs to a sample that is enriched for the strongest signals.
# Legend:
# Test in all cases: glycan array binding signal (z-score within array); higher = stronger binding
# Conditions in all cases: glycan notation: IUPAC condensed, linker removed
# [1] = target: GlcNAc(b1-3)Gal(b1-4)GlcNAc(b1-3)Gal(b1-4)GlcNAc(b1-2)Man(a1-3)[GlcNAc(b1-3)Gal(b1-4)GlcNAc(b1-3)Gal(b1-4)GlcNAc(b1-2)Man(a1-6)]Man(b1-4)GlcNAc(b1-4)[Fuc(a1-6)]GlcNAc
# Summary of the method: (§1)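 The binding signal is a Z-score computed within each array and averaged over linkers. Arrays of the same protein sequence at different concentrations or buffers were also averaged together. Data originate from 3228 arrays in the Consortium for Functional Glycomics database, kept only where the protein sequence was available.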
# [2] = target: GlcNAc(b1-3)Gal(b1-4)GlcNAc(b1-3)Gal(b1-4)GlcNAc(b1-3)Gal(b1-4)GlcNAc(b1-2)Man(a1-3)[GlcNAc(b1-3)Gal(b1-4)GlcNAc(b1-3)Gal(b1-4)GlcNAc(b1-3)Gal(b1-4)GlcNAc(b1-2)Man(a1-6)]Man(b1-4)GlcNAc(b1-4)GlcNAc
# Summary of the method: as §1
# [3] = target: GlcNAc(b1-3)Gal(b1-4)GlcNAc(b1-3)Gal(b1-4)GlcNAc(b1-3)Gal(b1-4)GlcNAc(b1-2)Man(a1-3)[GlcNAc(b1-3)Gal(b1-4)GlcNAc(b1-3)Gal(b1-4)GlcNAc(b1-3)Gal(b1-4)GlcNAc(b1-2)Man(a1-6)]Man(b1-4)GlcNAc(b1-4)[Fuc(a1-6)]GlcNAc
# Summary of the method: as §1
# [4] = target: GlcNAc(b1-3)Gal(b1-4)GlcNAc(b1-3)Gal(b1-4)GlcNAc(b1-3)Gal(b1-4)GlcNAc(b1-3)Gal(b1-4)GlcNAc(b1-2)Man(a1-3)[GlcNAc(b1-3)Gal(b1-4)GlcNAc(b1-3)Gal(b1-4)GlcNAc(b1-3)Gal(b1-4)GlcNAc(b1-3)Gal(b1-4)GlcNAc(b1-2)Man(a1-6)]Man(b1-4)GlcNAc(b1-4)GlcNAc
# Summary of the method: as §1
# [5] = target: GlcNAc(b1-3)Gal(b1-4)GlcNAc(b1-3)Gal(b1-4)GlcNAc(b1-3)Gal(b1-4)GlcNAc(b1-3)Gal(b1-4)GlcNAc(b1-2)Man(a1-3)[GlcNAc(b1-3)Gal(b1-4)GlcNAc(b1-3)Gal(b1-4)GlcNAc(b1-3)Gal(b1-4)GlcNAc(b1-3)Gal(b1-4)GlcNAc(b1-2)Man(a1-6)]Man(b1-4)GlcNAc(b1-4)[Fuc(a1-6)]GlcNAc
# Summary of the method: as §1
# [6] = target: GlcNAc(b1-3)Gal(b1-4)GlcNAc(b1-3)Gal(b1-4)GlcNAc(b1-3)Gal(b1-4)GlcNAc(b1-3)Gal(b1-4)GlcNAc(b1-2)[GlcNAc(b1-3)Gal(b1-4)GlcNAc(b1-3)Gal(b1-4)GlcNAc(b1-3)Gal(b1-4)GlcNAc(b1-3)Gal(b1-4)GlcNAc(b1-6)]Man(a1-6)[GlcNAc(b1-3)Gal(b1-4)GlcNAc(b1-3)Gal(b1-4)GlcNAc(b1-3)Gal(b1-4)GlcNAc(b1-3)Gal(b1-4)GlcNAc(b1-2)Man(a1-3)]Man(b1-4)GlcNAc(b1-4)[Fuc(a1-6)]GlcNAc
# Summary of the method: as §1
# [7] = target: GlcNAc(b1-3)Gal(b1-4)GlcNAc(b1-3)[GlcNAc(b1-3)Gal(b1-4)GlcNAc(b1-3)]GalNAc
# Summary of the method: as §1
# [8] = target: GlcNAc(b1-3)Gal(b1-4)GlcNAc(b1-6)[Gal(b1-3)]GalNAc
# Summary of the method: as §1
# [9] = target: GlcNAc(b1-4)Gal(b1-4)GlcNAc
# Summary of the method: as §1
# [10] = target: GlcNAc(b1-6)Gal(b1-4)GlcNAc
# Summary of the method: as §1
# GlcNAc(b1-6)GalNAc = target: GlcNAc(b1-6)GalNAc
# Summary of the method: as §1
# [11] = target: Man(a1-2)Man(a1-3)[Man(a1-6)]Man(a1-6)[Man(a1-2)Man(a1-3)]Man(b1-4)GlcNAc(b1-4)GlcNAc
# Summary of the method: as §1
# [12] = target: Man(a1-3)[Man(a1-6)]Man(b1-4)GlcNAc(b1-4)GlcNAc
# Summary of the method: as §1
# [13] = target: Man(a1-3)[Man(a1-6)]Man(b1-4)GlcNAc(b1-4)[Fuc(a1-6)]GlcNAc
# Summary of the method: as §1
# [14] = target: Neu5Ac(a2-3)Gal(b1-3)[Fuc(a1-4)]GlcNAc
# Summary of the method: as §1
# [15] = target: Neu5Ac(a2-3)Gal(b1-3)[GlcNAc(b1-6)]GalNAc
# Summary of the method: as §1
# [16] = target: Neu5Ac(a2-3)Gal(b1-4)GlcNAc(b1-2)Man(a1-3)[Neu5Ac(a2-3)Gal(b1-4)GlcNAc(b1-2)Man(a1-6)]Man(b1-4)GlcNAc(b1-4)[Fuc(a1-6)]GlcNAc
# Summary of the method: as §1
# [17] = target: Neu5Ac(a2-3)Gal(b1-4)GlcNAc(b1-2)[Neu5Ac(a2-3)Gal(b1-4)GlcNAc(b1-4)]Man(a1-3)[GlcNAc(b1-4)][Neu5Ac(a2-3)Gal(b1-4)GlcNAc(b1-4)Man(a1-6)]Man(b1-4)GlcNAc(b1-4)GlcNAc
# Summary of the method: as §1
# [18] = target: Neu5Ac(a2-3)Gal(b1-4)GlcNAc(b1-3)Gal(b1-4)GlcNAc
# Summary of the method: as §1
# [19] = target: Neu5Ac(a2-3)Gal(b1-4)GlcNAc(b1-3)Gal(b1-4)GlcNAc(b1-2)Man(a1-3)[Neu5Ac(a2-3)Gal(b1-4)GlcNAc(b1-3)Gal(b1-4)GlcNAc(b1-2)Man(a1-6)]Man(b1-4)GlcNAc(b1-4)GlcNAc
# Summary of the method: as §1
# [20] = target: Neu5Ac(a2-3)GalNAc(b1-4)GlcNAc
# Summary of the method: as §1
# [21] = target: Neu5Ac(a2-6)Gal(b1-4)GlcNAc(b1-2)Man(a1-3)Man(b1-4)GlcNAc(b1-4)GlcNAc
# Summary of the method: as §1
# [22] = target: Neu5Ac(a2-6)Gal(b1-4)GlcNAc(b1-2)Man(a1-3)[Neu5Ac(a2-3)Gal(b1-4)GlcNAc(b1-2)Man(a1-6)]Man(b1-4)GlcNAc(b1-4)GlcNAc
# Summary of the method: as §1
# [23] = target: Neu5Ac(a2-6)Gal(b1-4)GlcNAc(b1-2)Man(a1-6)[GlcNAc(b1-2)Man(a1-3)]Man(b1-4)GlcNAc(b1-4)GlcNAc
# Summary of the method: as §1
# [24] = target: Neu5Ac(a2-8)Neu5Ac(a2-3)Gal(b1-4)Glc
# Summary of the method: as §1
# [25] = target: Neu5Gc(a2-3)Gal(b1-3)GlcNAc
# Summary of the method: as §1
# [26] = target: Neu5Gc(a2-3)Gal(b1-4)GlcNAc
# Summary of the method: as §1
# [27] = target: Neu5Gc(a2-8)Neu5Gc(a2-6)Gal(b1-4)GlcNAc
# Summary of the method: as §1
binder,measurement,setting,value
PpFlo2 (Pichia pastoris) (protein) MGSSHHHHHHSSGLVPRGSHMDDSGNGDNSDTAYGCDITTNAVDGFDATIYQYNANDLRLIRDPTFMSTGYLGRNVLNKISGVTVPGFNIWNPSSRTATVYGVKNVNYYNMVLELKGYFKADVSGDYKLTLSHIDDSSMLFFGKETAFKCCDAGSIPLNEAPTDYSLFTIKPSNQVNSEVISATQYLEAGKYYPVRIVFVNALERARFDFKLTIPSGAVLDDFQNYIYQFGDLDENSCHE,glycan array binding signal (z-score),[1],6.15
same,glycan array binding signal (z-score),[2],4.24
same,glycan array binding signal (z-score),[3],7.22
same,glycan array binding signal (z-score),[4],7.34
same,glycan array binding signal (z-score),[5],7.63
same,glycan array binding signal (z-score),[6],4.18
same,glycan array binding signal (z-score),[7],4.33
same,glycan array binding signal (z-score),[8],2.11
same,glycan array binding signal (z-score),[9],0.414
same,glycan array binding signal (z-score),[10],0.578
same,glycan array binding signal (z-score),GlcNAc(b1-6)GalNAc,0.967
same,glycan array binding signal (z-score),[11],-0.276
same,glycan array binding signal (z-score),[12],0.074
same,glycan array binding signal (z-score),[13],-0.248
same,glycan array binding signal (z-score),[14],-0.304
same,glycan array binding signal (z-score),[15],0.351
same,glycan array binding signal (z-score),[16],-0.271
same,glycan array binding signal (z-score),[17],-0.271
same,glycan array binding signal (z-score),[18],-0.293
same,glycan array binding signal (z-score),[19],-0.239
same,glycan array binding signal (z-score),[20],-0.302
same,glycan array binding signal (z-score),[21],-0.293
same,glycan array binding signal (z-score),[22],-0.271
same,glycan array binding signal (z-score),[23],2.77
same,glycan array binding signal (z-score),[24],-0.301
same,glycan array binding signal (z-score),[25],-0.301
same,glycan array binding signal (z-score),[26],-0.299
same,glycan array binding signal (z-score),[27],-0.273
